According to PubChem BioAssay (NCI):
About 83,000 compounds went through this panel and 20% of them were active in at least one assay; those are over-represented in the sample as a whole.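 48-hour exposure, single concentration, 96-well plates; percent growth endpoint where 0 means no net growth. Active: below 10.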 Active and inactive are the calls of the source.

How the values were obtained:
Assay in all cases: NCI-60 one-dose screen, 48 h (100 = growth as untreated, 0 = no growth, -100 = all killed)
Conditions in all cases: 10 µM
[1] = test system: NCI-H23 lung
[2] = test system: NCI-H226 lung
[3] = test system: HOP-62 NSCLC
[4] = test system: NCI-H460 lung
[5] = test system: HOP-92 NSCLC
[6] = test system: NCI-H522 lung
[7] = test system: A549/ATCC NSCLC
[8] = test system: 786-0 renal
[9] = test system: COLO 205 colon
[10] = test system: DU-145 prostate
[11] = test system: K-562 leukemia
[12] = test system: MALME-3M melanoma
[13] = test system: MDA-MB-231 breast
[14] = test system: RXF 393 renal
[15] = test system: SF-268 CNS
[16] = test system: SF-295 CNS
[17] = test system: SF-539 CNS
[18] = test system: UACC-257 melanoma
[19] = test system: M14 melanoma

Measured: growth

COc1ccc(C(=O)N/N=C/c2cc(C(F)(F)F)ccc2Cl)cc1
inactive: [1] 81.3% | [2] 82.3% | [3] 107% | [4] 99.8% | [5] 90.2% | [6] 82.1% | [7] 97.4% | [8] 104% | [9] 104% | [10] 105% | [11] 95.4% | [12] 111% | [13] 89.4% | [14] 74.9% | [15] 112% | [16] 78.2% | [17] 104% | [18] 105% | [19] 104%

NS(=O)(=O)c1ccc(Br)cc1
inactive: [1] 96% | [2] 110% | [3] 82.1% | [4] 108% | [5] 94% | [6] 86.2% | [7] 81.8% | [8] 89% | [9] 98.5% | [10] 114% | [11] 109% | [12] 103% | [13] 99.3% | [14] 113% | [15] 98.3% | [16] 88.3% | [17] 96.3% | [18] 88.2% | [19] 86.3%

CN1CCN(CC(=O)Nc2cccc(-n3cc(-c4ccncc4)c(-c4ccc(Cl)c(O)c4)n3)c2)CC1
inactive: [1] 50.4% | [2] 74.3% | [3] 58.6% | [4] 13.3% | [5] 15.4% | [6] 18.1% | [7] 29.3% | [8] 33.6% | [9] 13.5% | [10] 19.4% | [11] 11.8% | [12] 46.3% | [13] 46.1% | [14] 35% | [15] 47.7% | [16] 21.8% | [18] 24.9%
active: [17] 0.848% | [19] 8.05%

O=C(CN(C1CCCCC1)C1CCCCC1)Nc1ccc(S(=O)(=O)c2ccc(NC(=O)CN(C3CCCCC3)C3CCCCC3)cc2)cc1
inactive: [16] 14.4%
active: [1] -36.6% | [2] 0.397% | [3] -21.4% | [4] -9.66% | [5] -86.7% | [6] -74.4% | [7] 2.61% | [8] -82.7% | [9] -70.6% | [10] -47.9% | [11] -29.8% | [12] -67.4% | [13] -49.4% | [14] -61.4% | [15] -7.58% | [17] -89.9% | [18] -17.9% | [19] -59.4%

Nc1ncnc2c1ncn2C1(CO)OCC(O)C(O)C1O (centres undefined)
inactive: [1] 96.8% | [2] 107% | [3] 91.4% | [4] 107% | [5] 113% | [6] 82.4% | [7] 96.7% | [8] 101% | [9] 113% | [10] 104% | [11] 110% | [12] 98.6% | [13] 109% | [14] 110% | [15] 95.3% | [16] 101% | [17] 96.5% | [18] 101% | [19] 97%

COc1ccc(-c2onc(N)c2-c2cc(OC)c3c(c2)OCO3)cc1
inactive: [1] 44% | [2] 77% | [3] 29.4% | [4] 14.9% | [5] 63.9% | [7] 32.2% | [8] 47.2% | [9] 12.4% | [10] 29.3% | [11] 13% | [12] 29.5% | [13] 56.7% | [14] 24.8% | [15] 50.1% | [16] 14.3% | [17] 20.1% | [18] 47.5%
active: [6] 9.81% | [19] -0.971%

CC(CN(C)C)Oc1ccccc1NC1=C(Cl)C(=O)C(Nc2ccccc2OC(C)CN(C)C)=C(Cl)C1=O (centres undefined)
inactive: [16] 30.6%
active: [1] -70.7% | [2] -94.4% | [3] -97.6% | [4] -4.55% | [5] -60.7% | [6] -73.4% | [7] 1.98% | [8] -71.5% | [9] -67.3% | [10] -99.3% | [11] -11.2% | [12] -76.6% | [13] -77.5% | [14] -90.7% | [15] -81.8% | [17] -98% | [18] -91.8% | [19] -65%

CCN1CCN(CCC(=O)Nc2cccc(-n3cc(-c4ccncc4)c(-c4ccc(Cl)c(OC)c4)n3)c2)CC1
active: [4] 6.94% | [5] 6.07% | [6] -23.2% | [7] 8.56% | [8] -47.6% | [9] -69.3% | [11] -34% | [12] -63.6% | [13] 4.87% | [14] -7.05% | [16] 9.42% | [17] -51.9% | [18] -85.5% | [19] -63.4%
inactive: [1] 32.2% | [2] 65% | [3] 37.7% | [10] 12.4% | [15] 35.4%

COc1cc2c(cc1NC(=O)C(F)(F)F)-c1ccc(NC(=O)C(F)(F)F)cc1C2
inactive: [1] 86.9% | [2] 47.9% | [3] 45.4% | [4] 97.8% | [5] 90.3% | [6] 99.2% | [7] 92.2% | [8] 98.6% | [9] 112% | [10] 93.4% | [11] 100% | [12] 83.7% | [13] 91.1% | [14] 35.7% | [15] 90.1% | [16] 83.4% | [17] 80.6% | [18] 109% | [19] 113%

c1ccc2c(c1)Cc1ccccc1N2CCN1CCCCC1
inactive: [1] 90% | [2] 103% | [3] 84.1% | [4] 107% | [5] 85.8% | [6] 75.2% | [7] 89.9% | [8] 95.3% | [9] 82.2% | [10] 104% | [11] 91.5% | [12] 111% | [13] 81.5% | [14] 110% | [15] 99% | [16] 92.5% | [17] 94.9% | [18] 102% | [19] 86.1%

Cc1ccc(N=Nc2ccccc2)cc1
inactive: [1] 95.1% | [2] 108% | [3] 90.5% | [4] 105% | [5] 90.9% | [6] 84.2% | [7] 87.8% | [8] 89.6% | [9] 106% | [10] 111% | [11] 112% | [12] 98.4% | [13] 109% | [14] 106% | [15] 99.8% | [16] 90.3% | [17] 100% | [18] 88% | [19] 90.9%

COc1cc(-c2nc3ccccc3o2)cc(CN2CCCCC2)c1O
inactive: [1] 22.1% | [2] 78.8% | [3] 49.7% | [4] 31.7% | [5] 103% | [6] 65.9% | [7] 34% | [8] 94.7% | [9] 113% | [10] 12.9% | [11] 32.7% | [12] 28.9% | [13] 70.9% | [14] 94.8% | [15] 68.2% | [16] 32.5% | [17] 83.5% | [18] 75.2% | [19] 34.9%

O=C(/C=C/c1cccc(B(O)O)c1)c1cccc(B(O)O)c1
active: [1] -0.41% | [2] -59.2% | [3] -34.7% | [6] -9.1% | [8] -88.6% | [9] -90.8% | [10] -69.4% | [13] -9.31% | [14] -86.7% | [15] -28.5% | [16] -14.6% | [17] -30.8% | [18] -11% | [19] -56.3%
inactive: [4] 23.3% | [5] 69.6% | [7] 34.2% | [11] 11.5% | [12] 26.4%

CC[C@@H](C(=O)[C@@H](C)[C@@H](O)[C@H](C)[C@@H]1O[C@@H]([C@@H](CC)C(=O)O)CC[C@@H]1C)C1O[C@]2(C=CC(=O)[C@]3(CC[C@@](C)([C@H]4CC[C@](O)(CC)[C@H](C)O4)O3)O2)[C@H](C)C[C@@H]1C (some centres undefined)
inactive: [1] 30.5% | [2] 28.3% | [3] 41.9% | [4] 23.8% | [5] 73.5% | [6] 24.6% | [7] 28.3% | [8] 24.7% | [9] 10.1% | [10] 48% | [11] 13.8% | [13] 30.3% | [14] 25.8% | [15] 50.6% | [17] 16.2% | [18] 42.9%
active: [12] -64.8% | [16] 4.02% | [19] 9.56%

C=C(C)[C@@H]1CC[C@]2(COCCC#N)CC[C@]3(C)[C@H](CC[C@@H]4[C@@]5(C)Cc6c([nH]c7ccccc67)C(C)(C)[C@@H]5CC[C@]43C)[C@@H]12
inactive: [1] 90.6% | [2] 94.5% | [3] 105% | [4] 84.9% | [5] 107% | [6] 87% | [7] 99.8% | [8] 101% | [10] 100% | [11] 100% | [12] 119% | [13] 109% | [14] 112% | [15] 101% | [16] 104% | [17] 101% | [18] 116% | [19] 98.7%
active: [9] -42.8%

CC(C)CCN(CCC(C)C)CC(=O)Nc1ccc(S(=O)(=O)c2ccc(NC(=O)CN(CCC(C)C)CCC(C)C)cc2)cc1
inactive: [1] 46.3% | [2] 76.7% | [3] 67.5% | [4] 48.2% | [5] 75% | [7] 53.7% | [8] 18% | [9] 29.6% | [10] 54% | [12] 19.4% | [13] 31% | [14] 24.9% | [15] 34.5% | [16] 90.1% | [17] 21.4% | [18] 56.2% | [19] 31.6%
active: [6] -64.6% | [11] 3.86%
